This is part of a sample that, as a whole, favours compounds with a hit. Of some 83,000 tested, about 20% had one in any assay.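 Negative percent growth values reflect cell death: -40 means 40% of the cells present at the start died, and -100 means all died.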 Activity calls are given as the source filed them. How the source made its calls: active means growth percent below 10; inactive means the rest.
Experiments:
Test in all cases: NCI-60 one-dose screen, 48 h (100 = growth as untreated, 0 = no growth, -100 = all killed)
Conditions in all cases: 10 µM unless noted
SR leukemia = system: SR leukemia
RPMI-8226 leukemia = system: RPMI-8226 leukemia
OVCAR-8 ovarian = system: OVCAR-8 ovarian
OVCAR-5 ovarian = system: OVCAR-5 ovarian
OVCAR-4 ovarian = system: OVCAR-4 ovarian
SK-OV-3 ovarian = system: SK-OV-3 ovarian
IGROV1 ovarian = system: IGROV1 ovarian
OVCAR-3 ovarian = system: OVCAR-3 ovarian
HS 578T breast = system: HS 578T breast
NCI/ADR-RES ovarian = system: NCI/ADR-RES ovarian
T-47D breast = system: T-47D breast
BT-549 breast = system: BT-549 breast
MDA-MB-435 melanoma = system: MDA-MB-435 melanoma
SW-620 colon = system: SW-620 colon
MCF7 breast = system: MCF7 breast
HCT-116 colon = system: HCT-116 colon
HCC-2998 colon = system: HCC-2998 colon
KM12 colon = system: KM12 colon

Measured: growth

C/C(=N\NC(=O)CSc1nc2ccccc2c(=O)n1CCc1ccc(S(N)(=O)=O)cc1)c1ccccn1
inactive: SR leukemia 22.8% | RPMI-8226 leukemia 30.9% | OVCAR-8 ovarian 22.8% | OVCAR-5 ovarian 39.8% | OVCAR-4 ovarian 19.5% | SK-OV-3 ovarian 20.8% | IGROV1 ovarian 45.5% | OVCAR-3 ovarian 12.5% | HS 578T breast 73.7% | NCI/ADR-RES ovarian 74.4% | T-47D breast 28.4% | BT-549 breast 59.4% | MDA-MB-435 melanoma 33.4% | SW-620 colon 32.1% | MCF7 breast 34.5% | HCT-116 colon 24.5% | HCC-2998 colon 39.3% | KM12 colon 21.3%

O=C1c2ccccc2C(=O)c2c([N+](=O)[O-])ccc(Cl)c21
inactive: SR leukemia 54% | RPMI-8226 leukemia 81.8% | OVCAR-8 ovarian 75.2% | OVCAR-5 ovarian 135% | OVCAR-4 ovarian 62.2% | SK-OV-3 ovarian 112% | IGROV1 ovarian 71.5% | OVCAR-3 ovarian 57.1% | HS 578T breast 98.8% | NCI/ADR-RES ovarian 92.4% | T-47D breast 46.7% | BT-549 breast 88.5% | MDA-MB-435 melanoma 106% | SW-620 colon 28.9% | MCF7 breast 71.7% | HCT-116 colon 63.6% | HCC-2998 colon 104% | KM12 colon 79.1%

CCCCCN1C=C/C(=C\C(=O)N(C)c2ccccc2Br)c2ccccc21
inactive: SR leukemia 74.3% | RPMI-8226 leukemia 73.6% | OVCAR-8 ovarian 88.7% | OVCAR-5 ovarian 96% | OVCAR-4 ovarian 83.5% | SK-OV-3 ovarian 94% | IGROV1 ovarian 98.5% | OVCAR-3 ovarian 97.4% | HS 578T breast 96.8% | NCI/ADR-RES ovarian 100% | T-47D breast 77.3% | BT-549 breast 116% | MDA-MB-435 melanoma 99.4% | SW-620 colon 97% | MCF7 breast 94.3% | HCT-116 colon 87.2% | HCC-2998 colon 102% | KM12 colon 98.4%

CCCCCCOc1ccc(/C=N/Nc2cc(C)nc3ccc(Cl)cc23)cc1
active: SR leukemia -7.39% | RPMI-8226 leukemia -35.3% | OVCAR-8 ovarian -36.4% | OVCAR-4 ovarian -58.1% | IGROV1 ovarian -79% | OVCAR-3 ovarian -97% | NCI/ADR-RES ovarian -27.8% | MDA-MB-435 melanoma -75.9% | SW-620 colon -83.3% | MCF7 breast -66.6% | HCT-116 colon -58.9% | HCC-2998 colon -81.9% | KM12 colon -68.2%
inactive: OVCAR-5 ovarian 26.5% | SK-OV-3 ovarian 90.2% | HS 578T breast 28.5% | T-47D breast 34.5% | BT-549 breast 109%

COc1ccc2c(c1)oc1c(C)c3c(c(C)c12)C(=O)N(CCN1CCOCC1)C3=O
inactive: SR leukemia 85.8% | RPMI-8226 leukemia 92.2% | OVCAR-8 ovarian 92% | OVCAR-5 ovarian 92.6% | OVCAR-4 ovarian 103% | SK-OV-3 ovarian 114% | IGROV1 ovarian 91.4% | OVCAR-3 ovarian 106% | HS 578T breast 102% | NCI/ADR-RES ovarian 104% | T-47D breast 106% | BT-549 breast 97.6% | MDA-MB-435 melanoma 105% | SW-620 colon 93% | MCF7 breast 109% | HCT-116 colon 83% | HCC-2998 colon 111% | KM12 colon 96.1%

O=C(Cn1c(C(=O)c2ccccc2)nc2ccccc21)c1ccc(F)cc1
active: MDA-MB-435 melanoma -32%
inactive: SR leukemia 25.4% | RPMI-8226 leukemia 28.7% | OVCAR-8 ovarian 79.7% | OVCAR-5 ovarian 84.2% | OVCAR-4 ovarian 58.4% | SK-OV-3 ovarian 110% | IGROV1 ovarian 41.1% | OVCAR-3 ovarian 67.2% | HS 578T breast 56.2% | NCI/ADR-RES ovarian 16.1% | T-47D breast 58.7% | BT-549 breast 60.2% | SW-620 colon 22.9% | MCF7 breast 36.4% | HCT-116 colon 39.2% | HCC-2998 colon 50.1% | KM12 colon 43.9%

Cn1ccc2c1CC1CN(Cc3ccco3)C(=O)C1C2C(=O)O (stereo not given)
inactive: SR leukemia 107% | RPMI-8226 leukemia 109% | OVCAR-8 ovarian 106% | OVCAR-5 ovarian 95% | OVCAR-4 ovarian 99.5% | SK-OV-3 ovarian 109% | IGROV1 ovarian 104% | OVCAR-3 ovarian 103% | HS 578T breast 98.7% | NCI/ADR-RES ovarian 99% | T-47D breast 98.7% | BT-549 breast 110% | MDA-MB-435 melanoma 101% | SW-620 colon 98.7% | MCF7 breast 95.7% | HCT-116 colon 104% | HCC-2998 colon 104% | KM12 colon 101%

Cc1ccc(NC(C(=O)c2ccccc2)c2ccccc2)cc1 (stereo not given)
inactive: SR leukemia 69% | RPMI-8226 leukemia 25.6% | OVCAR-8 ovarian 45.9% | OVCAR-5 ovarian 78.4% | OVCAR-4 ovarian 49.5% | SK-OV-3 ovarian 95.5% | IGROV1 ovarian 57.6% | OVCAR-3 ovarian 29.4% | HS 578T breast 32.7% | NCI/ADR-RES ovarian 92.8% | T-47D breast 25.9% | BT-549 breast 42.2% | MDA-MB-435 melanoma 30.6% | SW-620 colon 67.1% | MCF7 breast 38.5% | HCT-116 colon 35.6% | HCC-2998 colon 55.1% | KM12 colon 23.7%

O=c1[nH]nc(-c2ccccc2)c2sc3ncc(-c4ccc(Br)cc4)n3c12
active: OVCAR-3 ovarian 0.339% | MDA-MB-435 melanoma -25.7%
inactive: SR leukemia 26.1% | RPMI-8226 leukemia 12.4% | OVCAR-8 ovarian 46.5% | OVCAR-5 ovarian 90.4% | OVCAR-4 ovarian 85.5% | SK-OV-3 ovarian 70.6% | IGROV1 ovarian 40.4% | HS 578T breast 32.4% | NCI/ADR-RES ovarian 98.2% | T-47D breast 43.1% | BT-549 breast 52.1% | SW-620 colon 35% | MCF7 breast 28.9% | HCT-116 colon 16.6% | HCC-2998 colon 89.8% | KM12 colon 33.9%

C/C=C(\C)C(=O)NC1=CC[C@@]2(C)C(=CCC3C2CC[C@@]2(C)C3CC[C@@H]2C(C)N(C)C)C1=O (stereo not given in full)
inactive: SR leukemia 27.7% | OVCAR-8 ovarian 65.9% | OVCAR-5 ovarian 85.8% | SK-OV-3 ovarian 114% | IGROV1 ovarian 40.4% | OVCAR-3 ovarian 29.3% | HS 578T breast 56.8% | NCI/ADR-RES ovarian 55.7% | T-47D breast 46.7% | BT-549 breast 37.6% | MCF7 breast 10.3% | HCT-116 colon 10.4% | HCC-2998 colon 31.3% | KM12 colon 19.6%
active: RPMI-8226 leukemia 3.85% | OVCAR-4 ovarian 1.84% | MDA-MB-435 melanoma -2.62% | SW-620 colon -11%

c1ccc(-c2cn3c(ccc4ccccc43)n2)cc1
active: MDA-MB-435 melanoma -34.7%
inactive: SR leukemia 20.9% | RPMI-8226 leukemia 62.5% | OVCAR-8 ovarian 71.4% | OVCAR-5 ovarian 77.2% | OVCAR-4 ovarian 91.5% | SK-OV-3 ovarian 77.1% | IGROV1 ovarian 49.3% | OVCAR-3 ovarian 56.3% | HS 578T breast 67.8% | NCI/ADR-RES ovarian 35.7% | T-47D breast 66.5% | BT-549 breast 63.6% | SW-620 colon 22.8% | MCF7 breast 28.5% | HCT-116 colon 35% | HCC-2998 colon 75.5% | KM12 colon 23.4%

COc1ccc(OC)c(-c2cc(-c3ccc(Cl)cc3)c3c(N)c(C(=O)c4ccc(Cl)cc4)sc3n2)c1
inactive: SR leukemia 101% | RPMI-8226 leukemia 94.2% | OVCAR-8 ovarian 104% | OVCAR-5 ovarian 96.4% | OVCAR-4 ovarian 93.1% | SK-OV-3 ovarian 89.8% | IGROV1 ovarian 92.1% | OVCAR-3 ovarian 103% | HS 578T breast 115% | NCI/ADR-RES ovarian 103% | T-47D breast 87.2% | BT-549 breast 84.1% | MDA-MB-435 melanoma 107% | SW-620 colon 112% | MCF7 breast 86.2% | HCT-116 colon 95.7% | HCC-2998 colon 100% | KM12 colon 100%

CC(=O)c1ccc(NS(=O)(=O)c2cccc(C(=O)Nc3ccc(Br)cc3)c2)cc1
inactive: SR leukemia 87.8% [25 µM] | RPMI-8226 leukemia 22% [25 µM] | OVCAR-8 ovarian 67.3% [25 µM] | OVCAR-5 ovarian 89.2% [25 µM] | OVCAR-4 ovarian 63.6% [25 µM] | SK-OV-3 ovarian 66.5% [25 µM] | IGROV1 ovarian 73.7% [25 µM] | OVCAR-3 ovarian 70.9% [25 µM] | HS 578T breast 79.7% [25 µM] | NCI/ADR-RES ovarian 48% [25 µM] | T-47D breast 30.6% [25 µM] | BT-549 breast 48.3% [25 µM] | MDA-MB-435 melanoma 53.4% [25 µM] | SW-620 colon 75.6% [25 µM] | MCF7 breast 60.8% [25 µM] | HCT-116 colon 48.4% [25 µM] | HCC-2998 colon 79.8% [25 µM] | KM12 colon 58.2% [25 µM]

CCNC(=O)Oc1ccc(/C(=C(\C)c2ccccc2)c2ccc(OCCCN(C)C)cc2)cc1
inactive: SR leukemia 10.2% | RPMI-8226 leukemia 66.6% | OVCAR-8 ovarian 86.5% | OVCAR-5 ovarian 81.4% | OVCAR-4 ovarian 84.4% | SK-OV-3 ovarian 80.7% | IGROV1 ovarian 87.5% | OVCAR-3 ovarian 85.3% | HS 578T breast 57% | NCI/ADR-RES ovarian 81.6% | T-47D breast 45.6% | BT-549 breast 70.7% | MDA-MB-435 melanoma 69.6% | SW-620 colon 94.5% | MCF7 breast 27% | HCT-116 colon 48.8% | HCC-2998 colon 67.9% | KM12 colon 65.8%

N#Cc1c(NC(=O)NCc2ccccc2)sc2c1CCCC2
active: OVCAR-3 ovarian -15.7% | HS 578T breast 9.64% | MDA-MB-435 melanoma -35.3%
inactive: SR leukemia 23.3% | RPMI-8226 leukemia 17.7% | OVCAR-8 ovarian 26.8% | OVCAR-5 ovarian 46% | OVCAR-4 ovarian 48.4% | SK-OV-3 ovarian 35.1% | IGROV1 ovarian 28.8% | NCI/ADR-RES ovarian 11.1% | T-47D breast 40% | BT-549 breast 24.1% | SW-620 colon 24% | MCF7 breast 19.5% | HCT-116 colon 12.2% | HCC-2998 colon 22.4% | KM12 colon 20.5%

From PubChem BioAssay (NCI)
